Measured values taken from ChEMBL document CHEMBL3433997, “St. Jude Leishmania screening dataset” (2016).

Assays:
Assay type in all cases: functional
[1] = biological target: Solute carrier family 2, facilitated glucose transporter member 1 (Homo sapiens) (UniProt P11166); assay: ST_JUDE_LEISH: Cytotoxicity at 2uM final concentration against transgenic Leishmania Mexicana promastigotes LmGLUT1 that are glucose transport deficient and complemented with the human glucose transporter GLUT1. Activity is measured by DNA content using SYBR green in vitro
[2] = biological target: Hexose transporter 1 (Plasmodium falciparum) (UniProt O97467); assay: ST_JUDE_LEISH: Cytotoxicity at 2uM final concentration against transgenic Leishmania Mexicana promastigotes LmPfHT that are glucose transport deficient and complemented with the Plasmodium falciparum hexose transporter. Activity is measured by DNA content using SYBR green in vitro
[3] = biological target: Glucose transporter (Leishmania mexicana) (UniProt O61059); assay: ST_JUDE_LEISH: Cytotoxicity at 2uM final concentration against transgenic Leishmania Mexicana promastigotes LmGT2 that are glucose transport deficient and complemented with the L. Mexicana glucose transporter 2. Activity is measured by DNA content using SYBR green in vitro

Chain of Solute carrier family 2, facilitated glucose transporter member 1 (Homo sapiens) (P11166 whole entry): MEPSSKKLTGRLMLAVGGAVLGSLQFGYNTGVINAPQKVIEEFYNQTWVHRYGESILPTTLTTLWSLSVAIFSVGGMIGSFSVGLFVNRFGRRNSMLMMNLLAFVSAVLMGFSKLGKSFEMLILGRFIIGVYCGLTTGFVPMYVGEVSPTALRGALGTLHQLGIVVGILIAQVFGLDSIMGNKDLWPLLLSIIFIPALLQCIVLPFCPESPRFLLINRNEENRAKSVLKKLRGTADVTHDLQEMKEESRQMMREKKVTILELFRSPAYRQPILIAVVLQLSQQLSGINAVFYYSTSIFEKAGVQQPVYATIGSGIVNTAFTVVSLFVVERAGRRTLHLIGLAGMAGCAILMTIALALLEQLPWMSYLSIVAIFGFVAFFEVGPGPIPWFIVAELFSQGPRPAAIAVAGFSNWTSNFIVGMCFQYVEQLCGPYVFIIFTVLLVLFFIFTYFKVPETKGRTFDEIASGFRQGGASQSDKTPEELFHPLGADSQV

SMILES | inhibition [1] [%] | inhibition [2] [%] | inhibition [3] [%]
O=C(Nc1ccc(Cn2ncc(N3CCCNCC3)c(Cl)c2=O)cc1)Nc1cccc(SC(F)(F)F)c1 | 0.84 | 1.25 | 0.05
O=C(Nc1ccc(C(=O)N2CCN(CCN3CCN(c4cccc(C(F)(F)F)c4)CC3)CC2)cc1)c1ccc(OC(F)(F)F)cc1 | -1.35 | 0.14 | -2.39
CCN(CC)CCN(Cc1ccc(-c2ccc(C(F)(F)F)cc2)cc1)C(=O)Cn1cc(CCCCc2cccc(F)c2F)c(=O)c2ccccc21 | 7.95 | 6.93 | 10.4
Cn1cncc1C(=O)Nc1cccc(-c2cccc(-c3nc4cc(F)ccc4[nH]3)c2)c1 | 4 | 3.24 | 1.75
COc1ccc2nccc(CCC3(O)CCC(NCc4cc5c(cc4F)SCC(=O)N5)CC3)c2c1 (stereo not given) | 0.25 | 2.45 | -2.7
CCc1ccc(NC(=O)N(CCCn2ccnc2)Cc2csc(-c3ccc(CNCc4ccccc4)cc3)n2)cc1 | 2.66 | 2.93 | 2.49
c1cncc(CCNCc2cccc(-c3csc(-c4nc5ccccc5[nH]4)c3)c2)c1 | 4.04 | 4.06 | 2.64
COc1ccc(CCN(C)CCCCc2ccc(NC(=O)c3cccc4c(=O)c5cc(F)ccc5sc34)cc2)cc1OC | 9.78 | 4.42 | 2.03
Cc1cc2nc(-c3ccc(/C=C/C(=O)NCCCc4ccccc4)cc3)[nH]c2cc1C | 4.43 | 2.87 | 1.65
Nc1nc(N)c2cc(S(=O)(=O)c3ccc4ccccc4c3)ccc2n1 | 10.7 | 18.4 | 8.89
COc1ccccc1CCNc1nc(C)cc(NCCC(=O)NCCOc2ccccc2)n1 | 5.24 | 7.33 | 2.01
Cc1ccccc1Oc1nc2ccccc2nc1SCC(=O)NC(C)C | 2.29 | 2.25 | -1.86
CCCCOc1ccc(-c2nc3ccccc3[nH]2)cc1 | 9.74 | 8.64 | 2.74
COc1ccc(-c2cccc(NC(=O)c3ccccc3)c2)cc1CN1CCCN(C)CC1 | -2.02 | -2.26 | 2.04
COc1cc2nccc(Nc3cc(C)cc(O)c3)c2cc1OC | 2.64 | 3.99 | 0.8
CCCCCN1CCCC(CNS(=O)(=O)c2ccc(C(=O)Nc3ccc(C(F)(F)F)cc3)cc2)C1 (stereo not given) | -1.01 | -0.37 | -0.42
CN(C)C(=O)c1cccc(COc2ccc(N3C(N)=NC(N)=NC3(C)C)cc2Cl)c1 | 1.73 | 1.77 | -0.58
O=C(Nc1ccc(-c2ccc(-c3nc4ccccc4[nH]3)s2)cc1)Nc1ccsc1 | 0.72 | -0.46 | 4.17
COC(=O)c1cccc(CNCc2ccc(-c3cccc(-c4nc5cccc(C)c5[nH]4)c3)cc2)c1 | -0.37 | -1.65 | -2.21
CCN1CCCC(CNC(=O)/C(=C/C=C/c2cc3cc(Cl)c(Cl)cc3[nH]2)OC)C1 (stereo not given) | -0.41 | 1.17 | 1.2
Cc1cnc(CNCc2ccc(S(=O)(=O)Nc3ccc(Oc4cccc(Cl)c4)cc3)cc2)cn1 | 5.34 | 2.83 | 2.07
CN(CCNCc1ccc(-c2cccc(-c3nc4ccccc4[nH]3)c2)cc1)S(C)(=O)=O | 0.68 | 0.26 | 1.73
CN1CCN(c2cc(NC(=O)Nc3ccc(-c4ccncc4)c(Cl)c3)ccc2Br)CC1 | 10.9 | 8.89 | 10.5
CN(C)CCOc1cc(NC(=O)Nc2cccc([N+](=O)[O-])c2)ccc1I | 13 | 14.6 | 15.7
CS(=O)(=O)c1ccc(CCNCc2ccc(-c3ccc(CN(C(=O)c4ccco4)C4CCN(Cc5ccccc5)CC4)cc3)nc2)cc1 | 1.33 | 0.67 | 4.41

SMILES | inhibition [1] [%] | inhibition [2] [%] | inhibition [3] [%]
COc1cc(-c2nc(-c3ccc(C(=O)c4ccc(F)cc4)cc3)c(-c3ccccc3)[nH]2)cc(OC)c1O | 3.28 | -0.56 | 0.05
O=C(Nc1cccc(CN2CCCN(Cc3ccccc3)CC2)c1)c1ccc(Cl)c(Cl)c1 | 4.45 | 3.88 | -5.96
NC(=O)NC(=O)C=Cc1ccco1 | 0.54 | 1.9 | 1.91
CSc1cccc(Nc2nc3ccc(S(=O)(=O)NC(C)C(C)C)cc3n2[C@H](C)C(C)(C)C)c1 (stereo not given in full) | 6.73 | 6.18 | 6.54
CN(CCN(C)C(=O)NCc1ccccc1)C(=O)NCc1ccccc1 | 3.05 | 3.69 | 3.75
Cc1ccc2[nH]c(C3CCCNC3)c(-c3ccncc3)c2c1 (stereo not given) | 9.43 | 9.43 | 8.51
CN(C)c1ccc(CN2CCC(NC(=O)c3ccc(-c4cccc(Cl)c4)s3)CC2)cc1 | 0.72 | -1 | 0.31
COc1ccc(-c2cncc(-c3ccc(OC)c(OC)c3)n2)cc1OC | 2.76 | 2.56 | 3.88
CCCCCCNC[C@@H](O)[C@H](Cc1ccccc1)NC(=O)c1cc(NCC)cc(N2CCCCS2(=O)=O)c1 | 1.43 | 1.73 | 5.06
CN1CCCC(CN2CCN(Cc3cccc(-c4ccc(-c5nc6cc(F)ccc6[nH]5)cc4)c3)CC2)C1 (stereo not given) | 2.66 | 1.97 | 1.35
COc1cc(F)c2ncc(Cl)c([C@@H](O)CN3CCC(NCc4cc5c(cn4)OCCO5)CC3)c2c1 | 9.42 | 8.83 | 5.13
CN1CCN(c2ccnc3ccc(NC(=O)Nc4ccccc4Br)cc23)CC1 | -3.53 | -0.8 | 0.11
COc1ccc(CNc2ncc(-c3ccsc3)c(-c3nccs3)n2)cc1OC | 0.9 | 0.94 | 2.07
Cc1cn(CC(=O)Nc2cccc(-c3cccc(-c4nc5cccc(C)c5[nH]4)c3)c2)c(=O)[nH]c1=O | 4.43 | 3.47 | 5.03
Cc1ccc(C)c(S(=O)(=O)Nc2ccc(Br)cc2C(=O)Nc2cccc(C(F)(F)F)c2)c1 | 0.14 | 0.63 | -1.9
CCCCCCCN1CC[C@@H](CCC(O)c2ccnc3ccc(OC)cc23)[C@@H](CC)C1 (stereo not given in full) | -0.47 | 0.63 | 0.73
N=c1c2nc(-c3c(F)cccc3Cl)[nH]c(=O)c2[nH]c(=O)n1-c1ccccc1 | 2.91 | 11.5 | 3.34
CCc1ccc(-n2c(NC(=O)c3ccccc3)nc3ccc(S(=O)(=O)NC(C)C(C)C)cc32)cc1 (stereo not given) | -1.74 | -1.8 | -1.72
COc1c(OC)c(OC)c2ccccc2c1CNCCCCCCNCc1c(OC)c(OC)c(OC)c2ccccc12 | 7.56 | 7.58 | 0.02
CCCCCCCCN1CCN(CCCCCCNc2c3ccccc3nc3ccccc23)CC1 | 55.5 | 28.6 | 61.1
O=C(Cc1cccc(Cl)c1)Nc1cccc(-c2c[nH]c3nc(Nc4ccccc4)ncc23)c1 | 3.42 | -0.54 | 0.7
O=C1CSc2ccc(CNC3CCN(CCc4c(Cl)cnc5ccc(Cl)cc45)CC3)nc2N1 | 0.88 | -0.05 | -1.85
CN1CCC(N(Cc2ccc(-c3ccc(C(F)(F)F)cc3)cc2)C(=O)Cn2cc(Cc3cnn(C)c3)c(=O)nc2SCc2cccc(F)c2F)CC1 | 2.43 | 2.37 | 2.81
CCc1ccc(C2CCN(CCCCNC(=O)c3ccc(NC(=O)c4ccc(Cl)cc4)cc3)CC2)c(OC)c1 | 9.49 | 2.21 | 1.66
O=c1c2ccccc2[nH]c2nc3ccccc3c(Nc3ccccc3)c12 | 10.2 | 12.5 | 8.59
